Experimental data published in PubChem BioAssay (NCATS).
Results filed as inconclusive are left out. Calls of active or inactive are those of the source. Unless noted, calls come from the whole dose curve; as a rule, active = well fitted curve in the direction sought with a large enough effect; inconclusive = small, poorly fitted or top-dose-only effect, or another doubt; inactive = no such curve, though single readings can be large; an effect the other way counts as inactive or inconclusive.

How the values were obtained:
[1] = Cell Viability - BJ (AID 421; calls by dose curve;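 note: potency is the fitted concentration of half-maximal effect; cells exposed to compound for 40 hours at 37 °C before readout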); details: BJ fibroblast viability, qHTS
Method in brief: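 Cytotoxicity as drop in intracellular ATP (CellTiter-Glo, 20 min RT) after 40 hr compound exposure of BJ fibroblasts at 37 °C. Titrations scaled between DMSO and 100 uM tamoxifen, Hill-fitted for AC50.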

[2] = Cell Viability - HUV-EC-C (AID 542); details: HUV-EC-C endothelial cell viability, qHTS; series mostly up to 92.2 µM; note: % is set by controls: 0 for no effect and ±100 for the full control effect; nearly all actives have a fitted effect of over 35% in size
Method in brief: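 HUV-EC-C normal human vascular endothelial cells, 1000 cells/well, pre-incubated 5 hr at 37 °C, then exposed to compounds for 40 hr at 37 °C in complete medium. Viability measured as intracellular ATP by CellTiter-Glo luminescence; AC50 from Hill fits.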

[3] = Cellular Toxicity (caspase-3) HUV-EC-C (AID 656); details: HUV-EC-C cells, caspase-3 activation (apoptosis), vehicle = 0, 100 µM tamoxifen = 100%; series mostly up to 92.2 µM
Method in brief: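 HUV-EC-C cells (1000/well) in complete medium, compound-treated 16 h at 37 °C; caspase-3/7 activity read by Caspase-Glo 3/7 luminescence. Normalized to DMSO (basal) and 100 uM tamoxifen (100%); AC50 from Hill-equation concentration-response fits.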

[4] = Cellular Toxicity (caspase-3) MRC-5 (AID 659); details: MRC-5 cells, luminescence, normalized: DMSO 0%, 10 µM staurosporine 100%; series mostly up to 91.7 µM
Method in brief: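 Concentration-dependent caspase 3/7 activation is measured in human normal lung fibroblasts (MRC-5) following 16-hour treatment. AC50 values come from standard Hill-equation modeling of luminescence normalized to DMSO and 10 uM staurosporine.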

[5] = Cellular Toxicity (caspase-3) Mesangial (AID 660); details: mesangial cells, normalized: DMSO 0%, 100 µM tamoxifen 100%; series mostly up to 91.7 µM;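 note: cells exposed to compound for 16 h before the caspase read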
Method in brief: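 Human renal glomerular mesangial cells (1000/well) were treated with compounds for 16 h at 37 °C in complete medium, then caspase 3/7 activity was read by Caspase-Glo luminescence. Data were normalized to DMSO and 100 uM tamoxifen; AC50 from Hill fits.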

[6] = Cellular Toxicity (caspase-3) SK-N-SH (AID 661); details: SK-N-SH caspase-3 activation, qHTS; series mostly up to 91.7 µM
Method in brief: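 SK-N-SH human neuroblastoma cells (1500/well) were treated with compounds for 16 hr at 37 °C in complete medium; caspase 3/7 activity was read by Caspase-Glo luminescence. AC50 came from Hill fits of data normalized to DMSO and 10 uM staurosporine.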

[7] = Cellular Toxicity (caspase-3) Hek293 (AID 664); details: HEK293 caspase-3 activation, DMSO = 0%, 100 µM tamoxifen = 100%; at 92.2 µM (top of the series);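 note: cells exposed to compound for 16 h at 37 °C before readout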
Method in brief: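 HEK293 cells were exposed to compounds in complete medium for 16 hr at 37 °C, then caspase-3/7 activity was read by Caspase-Glo 3/7 luminescence after 20 min at room temperature. Data normalized to DMSO and 100 uM tamoxifen; AC50 from Hill fits.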

[8] = Cellular Toxicity (caspase-3) NIH 3T3 (AID 666); details: NIH 3T3 caspase-3 activation, apoptosis/toxicity; series mostly up to 92.2 µM;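 note: caspase signal read after 16 h compound exposure; 0% = DMSO basal and 100% = 100 µM tamoxifen stimulation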
Method in brief: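 Mouse NIH 3T3 fibroblasts (1000 cells/well) were treated with compound for 16 hr at 37°C in complete medium; caspase-3/7 activity was read by Caspase-Glo luminescence. Normalized to DMSO and 100 uM tamoxifen; AC50 from Hill fits.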

[9] = MultiTox-Fluor Cytotoxicity Assay - LYMP1-001 - Dead Cells (AID 946); details: LYMP1-001 lymphoblastoid cells, dead-cell protease fluorescence; series mostly up to 92.2 µM
Method in brief: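 Cytotoxicity as increased dead-cell protease fluorescence (bis-AAF-R110, 485/520 nm), read 60 min after MultiTox-Fluor reagent. Human lymphoblastoid line exposed 16 h; Hill-fitted AC50, with DMSO as 0% and 15 uM tetraoctylammonium bromide as 100%.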

[10] = Cell Viability - LYMP1-002 - Assay at 16 hr (AID 948); details: LYMP1-002 lymphoblastoid cell viability; series mostly up to 92.2 µM;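 note: 0% = DMSO alone and full effect = 92 µM tetraoctylammonium bromide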
Method in brief: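 LYMP1-002 human lymphoblastoid cells, 2500/well, were treated with compounds for 16 hr at 37 C in complete medium. Viability was read as intracellular ATP by CellTiter-Glo luminescence, and AC50 was derived from a Hill fit to concentration-response data.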

[11] = MultiTox-Fluor Cytotoxicity Assay - LYMP1-003 - Live Cells (AID 962); details: LYMP1-003 lymphoblastoid cells, MultiTox-Fluor live-cell protease fluorescence; series mostly up to 92.2 µM;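 note: 0% = DMSO only and full loss = 92 µM tetraoctylammonium bromide; cytotoxic hits lower the live-cell protease signal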
Method in brief: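 LYMP1-003 human lymphoblastoid cells (2500/well) in complete medium were preincubated 5 hr at 37 C, then exposed to compounds for 16 hr at 37 C. Live-cell protease cleavage of GF-AFC read by fluorescence (Ex/Em 405/510); AC50 from Hill fits.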

[12] = Cell Viability - LYMP2-003 (AID 965); details: LYMP2-003 lymphoblastoid cell viability; series mostly up to 92.2 µM;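 note: cells exposed to compounds for 24 h before reading; 0% = DMSO only and full effect = 92 µM tetraoctylammonium bromide; nearly all actives have a fitted effect of over 50% in size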
Method in brief: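 Human lymphoblastoid LYMP2-003 cells, 2500/well, exposed to compounds for 24 h at 37 C in complete medium. Viability read as intracellular ATP by CellTiter-Glo luminescence; AC50 from Hill-equation fits of qHTS concentration-response data.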

[13] = Cell Viability - LYMP2-013 (AID 970); details: LYMP2-013 lymphoblastoid cells viability; series mostly up to 92.2 µM;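 note: 0% = DMSO only and full inhibition = tetraoctylammonium bromide control; nearly all actives have a fitted effect of over 55% in size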
Method in brief: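 Human lymphoblastoid cells, 2500/well, were preincubated 5 hr at 37 C, then treated with compounds for 24 hr at 37 C in complete medium. Intracellular ATP was read by CellTiter-Glo luminescence; AC50 from Hill-equation fits of concentration-response data.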

[14] = Cell Viability - LYMP2-015 (AID 971); details: LYMP2-015 lymphoblastoid cell viability; series mostly up to 92.2 µM;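 note: 0% = DMSO only and full effect = 92 µM tetraoctylammonium bromide; nearly all actives have a fitted effect of over 55% in size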
Method in brief: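 Human lymphoblastoid cells (2500/well) in complete medium were preincubated 5 hr at 37 C, then compound-treated 24 hr at 37 C. Intracellular ATP was read by CellTiter-Glo luminescence after 30 min at room temperature; AC50 came from Hill-equation concentration-response fits.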

[15] = Cell Viability - LYMP2-017 (AID 972); details: LYMP2-017 lymphoblastoid cell viability; series mostly up to 92.2 µM; note: % is set by controls: 0 for no effect and ±100 for the full control effect; nearly all actives have a fitted effect of over 55% in size
Method in brief: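 Human lymphoblastoid cells (2500/well) were seeded in complete medium, held 5 hr at 37 C, then exposed to compounds for 24 hr at 37 C. Intracellular ATP was read by CellTiter-Glo luminescence after 30 min at room temperature, with AC50 values from Hill-equation fits.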

[16] = Cell Viability - LYMP2-007 (AID 979); details: LYMP2-007 lymphoblastoid cell viability; series mostly up to 92.2 µM;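 note: cells exposed to compound for 24 h before reading; 0% = DMSO only and the negative end = 92 µM tetraoctylammonium bromide; nearly all actives have a fitted effect of over 60% in size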
Method in brief: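 Human lymphoblastoid cells (2500/well) were plated in complete medium, incubated 5 hr at 37 C, then exposed to compounds for 24 hr at 37 C. Intracellular ATP was read by CellTiter-Glo luminescence after 30 min at room temperature; AC50 from Hill fits.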

[17] = qHTS Assay for Identification of Small Molecule Inducers of Hypoxia Response (AID 2120; active = well fitted curve in the direction sought with a large enough effect in the signal ratio, with a control signal flat, not every such curve was filed as active; the % refers to the signal ratio; note: 0% is about no effect); details: hypoxia response reporter cells, beta-lactamase ratio readout; series mostly up to 104 µM
Method in brief: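 HRE-beta-lactamase reporter in CellSensor HRE-bla ME-180 cells, 2500 cells/well in Opti-MEM with 0.5% dialyzed FBS; compounds tested as titration series, 17 h at 37 degrees C. CCF4 substrate 2.5 h at room temperature; AC50 from 460/530 nm ratio.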

[18] = molecular target: Peroxisome proliferator-activated receptor alpha (Homo sapiens) (UniProt Q07869); assay: qHTS assay for small molecule agonists of the peroxisome proliferator-activated receptor alpha (PPARalpha) signaling pathway (AID 651778); details: PathHunter PPARalpha complementation, chemiluminescence, 6 h; hits give high values; note: % of control where 0% means no effect
Method in brief: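 Chemiluminescence from complemented enzyme reported PPARalpha activation in cells after 6 hr of compound treatment at 37 C. The detection reagent was incubated for 60 min at room temperature, and compounds were scored as agonists.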

[19] = qHTS assay for small molecule agonists of the antioxidant response element (ARE) signaling pathway measured by Nrf2-dependant transcriptional activity - cell viability counter screen (AID 720653; active = well fitted curve in the direction sought with a large enough effect in the repeat runs; an effect the other way counts as inactive or inconclusive; note: % is set by controls: 0 for no effect and ±100 for the full control effect); details: ARE-bla HepG2 viability, CellTiter-Glo ATP luminescence, 16 h; hits give low values
Method in brief: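 Cytotoxicity counter screen: intracellular ATP quantified by CellTiter-Glo luminescence in the same ARE-bla HepG2 plates, after 16 h compound exposure and a 2 h beta-lactamase substrate step.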

[20] = qHTS assay for cell viability of the p53RE-bla HCT-116 cell line (AID 743292); details: p53RE-bla HCT-116 viability, ATP luminescence, 16 h; series mostly up to 95 µM; note: % is set by controls: 0 for no effect and ±100 for the full control effect; nearly all actives have a fitted effect of over 55% in size
Method in brief: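 Luminescent ATP quantitation (CellTiter-Glo) served as the viability read-out; reagent was added after 16 h compound exposure at 37 C and read after 30 min at room temperature. Cells: p53RE-bla HCT-116, 4,000 per well.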

Chain of Peroxisome proliferator-activated receptor alpha (Homo sapiens) (Q07869 whole entry, looked up): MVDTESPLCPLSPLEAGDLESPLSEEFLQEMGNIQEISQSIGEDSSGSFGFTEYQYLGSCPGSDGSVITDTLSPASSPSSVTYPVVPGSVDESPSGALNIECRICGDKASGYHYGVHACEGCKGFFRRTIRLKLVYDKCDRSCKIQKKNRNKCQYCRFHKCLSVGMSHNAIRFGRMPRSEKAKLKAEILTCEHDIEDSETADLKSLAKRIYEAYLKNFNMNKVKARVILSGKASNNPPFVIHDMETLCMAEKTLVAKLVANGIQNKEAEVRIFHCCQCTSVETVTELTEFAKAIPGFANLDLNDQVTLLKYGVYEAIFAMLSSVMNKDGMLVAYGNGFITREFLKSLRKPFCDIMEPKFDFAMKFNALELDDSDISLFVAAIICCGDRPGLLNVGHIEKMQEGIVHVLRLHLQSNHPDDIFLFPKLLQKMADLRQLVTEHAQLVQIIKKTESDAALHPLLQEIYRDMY

CCOP(=S)(OCC)Oc1nc(Cl)c(Cl)cc1Cl
inactive: Potency [1] > 92 µM | Potency [2] | outcome [3] | outcome [4] | outcome [5] | Potency [6] | caspase-3 activation [7] 2.26% | Potency [8] | outcome [9] | outcome [10] | outcome [11] | Potency [12] | Potency [13] | Potency [14] | Potency [15] | Potency [16] | Potency [17] | max response [18] 0.508% [middle of 4 runs] | max response [19] 0.0448% [middle of 4 runs] | Potency [20]

O=Cc1ccc(Cl)cc1Cl
inactive: Potency [1] > 92 µM | Potency [2] | outcome [3] | outcome [4] | outcome [5] | Potency [6] | caspase-3 activation [7] -1.13% | Potency [8] | outcome [9] | outcome [10] | outcome [11] | Potency [12] | Potency [13] | Potency [14] | Potency [15] | Potency [16] | Potency [17] | max response [18] -4.79% | max response [19] 1.04% | Potency [20]

Clc1ccc(C(Cl)(Cl)Cl)c(Cl)c1
inactive: Potency [1] > 92 µM | Potency [2] | outcome [3] | outcome [4] | outcome [5] | Potency [6] | caspase-3 activation [7] 0.186% | Potency [8] | outcome [9] | outcome [10] | outcome [11] | Potency [12] | Potency [13] | Potency [14] | Potency [15] | Potency [16] | Potency [17] | max response [18] -0.345% | max response [19] -1.74% | Potency [20]

Cc1ccc2c(C)cccc2c1
inactive: Potency [1] > 92 µM | Potency [2] | outcome [3] | outcome [4] | outcome [5] | Potency [6] | caspase-3 activation [7] -1.38% | Potency [8] | outcome [9] | outcome [10] | outcome [11] | Potency [12] | Potency [13] | Potency [14] | Potency [15] | Potency [16] | Potency [17] | max response [18] 3.14% | max response [19] -2.91% | Potency [20]

COC(=O)Nc1cccc(OC(=O)Nc2cccc(C)c2)c1
inactive: Potency [1] > 92 µM | Potency [2] | outcome [3] | outcome [4] | outcome [5] | Potency [6] | caspase-3 activation [7] 0.0585% | Potency [8] | outcome [9] | outcome [10] | outcome [11] | Potency [12] | Potency [13] | Potency [14] | Potency [15] | Potency [16] | Potency [17] | max response [18] -6.94% | max response [19] -11.1% | Potency [20]

CC(Cl)CCl (stereo not given)
inactive: Potency [1] > 92 µM | Potency [2] | outcome [3] | outcome [4] | outcome [5] | Potency [6] | caspase-3 activation [7] -1.21% | Potency [8] | outcome [9] | outcome [10] | outcome [11] | Potency [12] | Potency [13] | Potency [14] | Potency [15] | Potency [16] | Potency [17] | max response [18] -4.11% | max response [19] -12.6% | Potency [20]
